The list is not random: actives were taken first. Their share in the collection is about 4.1%.
DAX1 inh-1 = DAX1 (NR0B1) inhibitors on StAR promoter, primary screen, cell-based, luminescence, SF-1 (NR5A1), full-length DAX-1. HEK293T StAR-luciferase reporter, SF-1/DAX-1 repression relief. inhibition, % at 6.8 µM. 370,000 compounds, 1.1% hits. AID 652010, 2013;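 active = inhibition above the mean over all tested compounds plus 3 SD, cut at about 3.6% in these data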;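 note: higher inhibition means more luminescence from relief of DAX-1 repression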
ssDAF-12 act = S. stercoralis DAF-12 nuclear receptor activators, primary screen, cell-based, luminescence, HEK293, GRIP1 co-expression, lit1-tk-luc | 370,000 compounds, 1% hits | AID 652126, 2013 | HEK293 ssDAF-12/GRIP1 lit1-tk-luc reporter; % of 3 µM dafachronic acid response | activation, % at 6.8 µM;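 active = activation above the mean over all tested compounds plus 3 SD, cut at about 0.9% in these data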
DAX1 inh-2 = DAX1 (NR0B1) inhibitors, primary screen, cell-based, HEK293, Gal4-DAX1, luciferase luminescence; HEK293 Gal4-DAX1 luciferase reporter; inhibition, % at 6.75 µM; 340,000 compounds, 0.99% hits; AID 504766, 2011;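 active = inhibition above the mean over all tested compounds plus 3 SD, cut at about 4.2% in these data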;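 note: inhibition shows as a rise in luminescence from relieved DAX1 repression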
PolyA inhibitor = polyadenylation inhibitors in yeast reporter cells, primary screen, luminescence, S. cerevisiae; S. cerevisiae SKY197-pL101 polyadenylation reporter, beta-gal luminescence; efflux-impaired pdr1/pdr3 knockout yeast; score 100 = 6 SD above DMSO; activity score, % at 12 µM; 300,000 compounds, 0.02% hits; AID 1875, 2009;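 active = lowest replicate activity score at least 50, where 100 means six control SD above control mean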;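 note: yeast exposed to compound for 9 h at 30 °C; higher score means more reporter readthrough which indicates perturbed polyadenylation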
hgDAF-12 ag = H. glycines DAF-12 receptor agonists, primary screen, cell-based, luminescence, HEK293, GAL4 fusion, UAS-luciferase | Nuclear hormone receptor DAF-12 (Heterodera glycines), GAL4 fusion | 370,000 compounds, 1.8% hits | activation, % at 6.8 µM | AID 687014, 2013 | HEK293 GAL4-hgDAF12 UAS-luciferase reporter, agonist luminescence; normalized to butyrate control;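 active = activation above a cutoff set at the mean of all screened compounds plus 3 SD, cut at about 10% in these data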
hcDAF-12 act = H. contortus DAF-12 nuclear receptor activators, primary screen, cell-based, luminescence, HEK293, lit1-tk-luc reporter; 370,000 compounds, 1.4% hits; activation, % at 6.8 µM; AID 652067, 2013; HEK293 hcDAF-12 lit1-tk-luc reporter; 0% DMSO, 100% Δ7-dafachronic acid;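 active = activation above the mean of all tested compounds plus 3 SD, cut at about 5.5% in these data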
LXRb hcDAF ctr = LXR agonists, Gal4 luciferase reporter, confirmation, counter-screen for hcDAF-12 agonist project, cell-based, luminescence, HEK293, H. contortus campaign; HEK293 Gal4-LXR tk-luc reporter, 24 h; normalized: DMSO 0%, positive control 100%; activation, % at 6.8 µM; shares compounds with hcDAF-12 act; 3,400 tested, under 10 active; AID 743027, 2013;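 active = mean percent activation of the reporter above a cutoff set as the average over tested compounds plus their standard deviation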
Target sequence (P55055 whole entry, looked up, the tested form may be a part): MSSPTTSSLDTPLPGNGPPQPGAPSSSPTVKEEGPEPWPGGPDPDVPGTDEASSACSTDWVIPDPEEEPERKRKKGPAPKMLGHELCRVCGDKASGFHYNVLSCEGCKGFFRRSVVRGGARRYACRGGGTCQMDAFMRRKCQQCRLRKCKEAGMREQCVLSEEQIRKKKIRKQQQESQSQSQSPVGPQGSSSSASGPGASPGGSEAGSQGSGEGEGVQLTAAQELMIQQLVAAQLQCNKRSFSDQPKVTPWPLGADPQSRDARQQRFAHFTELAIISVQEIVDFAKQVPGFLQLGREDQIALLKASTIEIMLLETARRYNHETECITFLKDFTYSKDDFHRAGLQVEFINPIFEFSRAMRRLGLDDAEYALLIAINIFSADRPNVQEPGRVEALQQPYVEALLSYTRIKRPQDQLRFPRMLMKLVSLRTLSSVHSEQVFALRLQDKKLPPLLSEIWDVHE
hcDAF12 conf = H. contortus DAF-12 receptor agonists, confirmation, cell-based, luminescence, HEK293, lit1-tk-luc, triplicate | 3,400 compounds, 61% hits | shares compounds with hcDAF-12 act | HEK293 hcDAF-12 lit1-tk-luc reporter; % of Δ7-dafachronic acid response | activation, % at 6.8 µM;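 active = mean activation across triplicate tests above the threshold derived from the earlier primary screen, cut at about 5.5% in these data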
Numbers stand for hits; n = inactive; x = no result shown.

SMILES	DAX1 inh-1	ssDAF-12 act	DAX1 inh-2	PolyA inhibitor	hgDAF-12 ag	hcDAF-12 act	LXRb hcDAF ctr	hcDAF12 conf
CC1=NN(C(N)=S)C(=O)C1N=Nc1ccc(Br)cc1 (centres undefined)	n	n	n	n	n	9.8	n	12.4
O=C(Nc1ccccn1)c1ccco1	n	n	n	n	n	8.5	n	n
CC(=O)c1cc(-c2ccc3nonc3c2)c(=O)n2c1CCC2	n	n	x	x	n	n	x	x
Cc1ccnc(NC(=O)Nc2cccc(F)c2)c1	3.7	1.5	n	n	17	16	n	15
Cc1ccc2nc(N3C(=O)CNC3=S)sc2c1	n	n	x	n	n	n	x	x
C[C@@H]1COc2cc(NCCO)ccc2S(=O)(=O)N1	n	n	x	x	n	n	x	x
Fc1cccc(Cc2c(-c3ccco3)nc3c4ccccc4ccn23)c1	n	3.7	x	x	13	6.7	n	9.5
CCOC(=O)C1(C(=O)OCC)N=C(c2ccccc2)C=C1c1ccccc1	n	n	x	x	n	n	x	x
c1ccc(NC2=Nc3ccccc3CS2)cc1	n	n	n	n	13.2	7.2	n	7.5
O=C(N/N=C/C=C/c1ccccc1)c1ccncc1	n	n	n	n	n	n	x	x
CCOc1cc(/C=N\NC(=O)c2c(C)nc3ccccn23)ccc1O	n	n	n	n	n	8.0	n	n
Cc1ccc(SC2=C(Sc3ccc(C)cc3)C(=O)c3ccccc3C2=O)cc1	n	n	n	n	n	9.7	n	n
O=C(CSc1nc2ccccc2s1)Nc1cc(S(=O)(=O)N2CCOCC2)ccc1O	n	n	n	n	n	9.7	n	n
CCN(Cc1ccccc1)c1ccc(N=Nc2nn(C)c(C)c2[N+](=O)[O-])cc1	n	n	n	n	n	n	x	x
COc1ccc(C(=O)c2ccccc2)c(O)c1	n	n	n	n	n	n	x	x
O=[N+]([O-])c1ccccc1CSc1nc2ccccc2o1	n	n	n	n	n	6.7	n	n
COc1ccccc1-c1nnc(-c2ccc(C)cc2)o1	n	n	8.4	n	11	8.0	n	8.5
O=C(NNC(=S)Nc1ccc(Br)cc1)c1cccnc1	n	n	n	n	n	n	x	x
O=C(Nc1cccc(F)c1)Nc1ccc(Cl)cn1	n	n	n	n	n	n	x	x
O=C(Nc1nccs1)c1cnc2sccn2c1=O	n	1.5	n	x	n	8.5	n	7.6
C=CCOC(=O)N[C@@H](c1coc2ccccc2c1=O)[C@@H](C)/C=C/CC(=O)OC	n	n	x	x	n	n	x	x
COc1cc2c(cc1NC(=O)C(C)OC(=O)C1CC(=O)N(Cc3ccco3)C1)oc1ccccc12 (centres undefined)	n	1.5	n	n	n	8.8	n	8.0
CCCCN1CC(COCc2ccccc2)Oc2cccc(Oc3ccc(F)cc3OC)c2S1(=O)=O (centres undefined)	n	n	x	x	n	n	x	x
C=CCN(CC=C)S(=O)(=O)c1ccc(NC(=S)NC(=O)C2CC2)cc1	n	n	n	n	n	n	x	x
C/C(=N\NC(=O)c1ccccc1O)c1cccc(NC(=O)c2ccccc2)c1	n	1.3	n	n	n	7.0	n	n
SMILES	DAX1 inh-1	ssDAF-12 act	DAX1 inh-2	PolyA inhibitor	hgDAF-12 ag	hcDAF-12 act	LXRb hcDAF ctr	hcDAF12 conf
Cc1cccc2c(N)c3c(nc12)CCCC3 (tested in a mixture with another compound)	n	n	n	x	n	n	x	x
COc1cc2ccc(=O)oc2cc1OCC(O)C(C)(C)O (centres undefined)	n	n	n	n	n	n	x	x
CCc1nc2oc3ccccc3c(=O)c2c(=O)n1-c1ccccc1	n	1.2	n	x	13	8.8	n	8.7
CCOc1ncccc1C(=O)NCc1ccccc1	x	x	x	n	x	x	x	x
Cc1cc(O)cc(=O)n1-c1cccc([N+](=O)[O-])c1	n	n	x	x	n	n	x	x
O=[N+]([O-])c1ccc(Nc2ccc(F)cc2)nc1	n	n	n	n	n	n	x	x
Oc1[nH]c2ccccc2c1N=Nc1ccccc1	n	n	n	n	n	13	n	14
Cn1c(=O)n(CCOc2ccc([N+](=O)[O-])cc2)c2ccccc21	n	n	n	n	n	n	x	x
O=C(NCCc1ccccc1)C1CCC(=O)N(CCCN2CCCC2=O)C1 (centres undefined)	n	1.9	n	n	n	7.8	n	n
CCC(C)(C)C1CCC(=NNC(=S)Nc2ccccc2)CC1 (centres undefined)	n	n	n	n	n	n	x	x
O=C(NNC(=S)NC(=O)c1ccccc1[N+](=O)[O-])c1ccccc1Cl	n	n	n	n	n	7.2	n	n
Oc1cccc(-c2nnc(-c3cccc(O)c3)nn2)c1	4.1	2.3	n	x	n	11.9	n	16.8
COc1ccc(Cc2c(-c3ccc(C)cc3)nc3cc(C)c(Br)c(C)n23)c(C)c1	n	2.1	x	x	11	11	n	6.1
C[C@H]1C(=O)N2[C@@H](C[C@]3(c4c[nH]c5ccccc45)c4ccccc4N(S(=O)(=O)c4ccccc4)[C@H]23)C(=O)N1C	x	n	x	x	n	6.8	n	n
O=C(CCN1CCN(c2ccccc2)CC1)Nc1cccc(Br)c1	n	n	n	n	n	6.8	n	n
Cc1ccc(C2c3[nH]c4ccccc4c3C[C@H]3C(=O)N(c4ccccc4C(=O)N4CCC(C(=O)O)CC4)C(=O)N23)cc1 (some centres undefined)	n	n	n	n	n	9.6	n	n

Compound activity from PubChem BioAssay.
